Assay results taken from PubChem BioAssay AID488899 (Broad Institute, 2010).
In all, about 330,000 compounds went through this assay and about 2,800 (0.85%) were called active.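 The calls were made as follows: active = mean inhibition across replicates of 60% or more, whatever share of single replicates reaches that level; inconclusive = some that reach 60%, reason not given; inactive = mean inhibition across replicates below 60%.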 The full list was thinned out, with actives kept by preference.

test: inhibitors of MITF-dependent TRPM1 promoter reporter, primary screen, cell-based, SK-MEL-5, single point, luciferase (AID 488899); conditions: SK-MEL-5 TRPM1 promoter luciferase, 24 h; at 12.5 µM; stronger effect = higher value

| SMILES | inhibition |
| --- | --- |
| Cc1cc([N+](=O)[O-])c(=O)[nH]c1C | -0.774% (inactive) |
| CC(C)c1ccc(Cc2nnc(NCCCO)[nH]c2=O)cc1 | -0.574% (inactive) |
| Cc1ccc(-c2nn(C(C)(C)C)c3ncnc(N)c23)cc1 | 3.91% (inactive) |
| COc1ccc(CCN2C(=O)CC(N3CCC(C(N)=O)CC3)C2=O)cc1OC (stereo unspecified) | 18.7% (inactive) |
| CCCN(CCC)S(=O)(=O)c1ccc(C(=O)NNC(=O)c2cc(OC)c(OC)c(OC)c2)cc1 | 4.09% (inactive) |
| O=c1ccn([C@@H]2O[C@H](CNS(=O)(=O)c3cc4ccccc4s3)[C@@H](O)[C@H]2O)c(=O)[nH]1 | -0.592% (inactive) |
| COCC(=O)N(C)[C@H]1C[C@H]2c3cc(Oc4ccccc4C)ccc3CCN2C(=O)[C@H]1[C@H](C)O | -16.5% (inactive) |
| Cc1cccc(-c2nc3ccc(C(=O)NCCN4CCN(C)CC4)cc3nc2-c2cccc(C)c2)c1 | 69.1% (active) |
| CC(C)(C)n1nc(Cc2cccc3ccccc23)c(C#N)c1N | 4.42% (inactive) |
| C#CCOCCOCCOCCNc1nc(N2CCOCC2)nc(N2CCN(C(=O)[C@H](Cc3ccc(O)cc3)n3cc(CCO)nn3)CC2)n1 | 4.74% (inactive) |
| CC(C)CN1CC(C)C(=O)N(c2ccccc2)C1=S (stereo unspecified) | -5.49% (inactive) |
| O=[N+]([O-])/C=C/c1ccc2c(ccn2Cc2ccccc2)c1 | 69.6% (active) |
| Cc1ccc(OCC(=O)Nc2ccc3oc(=O)ccc3c2)cc1C | -15.4% (inactive) |
| COC(=O)c1sccc1NC(=S)Nc1ccc(C)cc1 | -74.3% (inactive) |
| O=C(CN1C(=O)c2ccccc2S1(=O)=O)N1CCc2ccccc21 | 74.1% (active) |
| CC(=O)Nc1ccc(Nc2cc(C)nc(Nc3ccc(NC(C)=O)cc3)n2)cc1 | -5.88% (inactive) |
| CC(C)(C)c1ccc(Oc2ccc(N)cc2)cc1 | 91.7% (active) |
| COc1ccc2sc(-c3ccc(N(C)C)cc3)c(-c3ccc4cc[nH]c4c3)c2c1 | -103% (inactive) |
| Nc1ccc2c(c1)C(O)c1ccc(Cl)cc1-2 (stereo unspecified) | -6.14% (inactive) |
| CCOc1ccc(NC(=O)CSc2nc3ccccc3c(=O)n2Cc2cccs2)cc1 | 9.83% (inactive) |
| Cc1cc(C)nc(S/C=C/C(=O)c2ccccc2)n1 | 80.6% (active) |
| O=C(C1CC(=O)N(C2CCCC2)C1)N1CCN(c2cccc(C(F)(F)F)c2)CC1 (stereo unspecified) | 3.91% (inactive) |
| O=C(O)CCCn1c(=O)c2cccn2c2ccc(F)cc21 | 7.45% (inactive) |

| SMILES | inhibition |
| --- | --- |
| O=C(c1cc(COc2ccc(F)cc2F)on1)N1CCOCC1 | -44.5% (inactive) |
| C/C(CC(=O)NCc1ccc(Cl)cc1)=N\NC(=O)COc1ccc(C)cc1Br | 40.1% (inactive) |
| NC(=O)C1CCN(C(=O)c2cc(S(=O)(=O)N3CCN(c4ccccc4)CC3)ccc2Cl)CC1 | 4.66% (inactive) |
| CC1C(=O)N(Cc2ccccc2)c2ccccc2N1C(=O)c1ccccc1 (stereo unspecified) | 8.87% (inactive) |
| COc1ccc(CCN2CC(C(=O)OCC(=O)NCc3ccccc3Cl)CC2=O)cc1OC (stereo unspecified) | -2.95% (inactive) |
| O=C(C[C@H]1C[C@H](C(=O)N2CCOCC2)[C@@]2(CCC3CCCC3)c3[nH]c4ccc(Cl)cc4c3CCN2C1=O)NCc1ccco1 | 21.2% (inactive) |
| C[C@H]1CN([C@@H](C)CO)C(=O)Cc2cc(NC(=O)Cc3ccccc3)ccc2O[C@H]1CN(C)S(=O)(=O)c1cccs1 | 14.1% (inactive) |
| CCOC(=O)c1ccccc1NC(=O)CSc1nc2c(sc(=S)n2CC)c(=O)[nH]1 | -3.35% (inactive) |
| O=C(O[C@@H]1[C@H](Cc2ccccc2)NS(=O)(=O)[C@H]2C[C@@H]3C=C[C@]12O3)c1ccccc1Br | -5.01% (inactive) |
| Fc1ccccc1/C=N/Nc1cc(N2CCCCC2)ncn1 | -35% (inactive) |
| O=C(NNC(=O)C1CCCC1)c1ccc(F)cc1 | 3.41% (inactive) |
| CCOc1ccc(N/C=C/C(=O)c2ccccc2)cc1 | 8.94% (inactive) |
| CCN(CC)S(=O)(=O)c1ccc(Cl)c(NC(=O)c2ccncc2)c1 | 0.4% (inactive) |
| CC(C)c1nc2oc3c(N4CCN(C)CC4)ncnc3c2c2c1CCC2 | 5.53% (inactive) |
| CC1CC(C)CN(CC(=O)N2c3ccccc3CCc3ccccc32)C1 (stereo unspecified) | -0.982% (inactive) |
| CCN(CC)S(=O)(=O)c1ccc(NC(=O)c2cccnc2Cl)c(NC(=O)c2cccnc2Cl)c1 | 74.2% (active) |
| Cc1ccc(S(=O)(=O)N(CC(=O)Nc2cccc([N+](=O)[O-])c2)Cc2ccc(Cl)cc2)cc1 | 15.8% (inactive) |
| CCCN(CCC)S(=O)(=O)c1cc2c(cc1Br)CCN2C(=O)CC | 0.177% (inactive) |
| COC(=O)Cn1cc(/C=C/[N+](=O)[O-])c2ccccc21 | 1.38% (inactive) |
| COc1ccc(OC)c(Cc2cnc3nc(N)nc(N)c3c2C)c1 | 8.03% (inactive) |
| CCN(CC)CCCN=Cc1c(O)n(-c2ccc(C)cc2)c(=O)c2ccccc12 | -6.61% (inactive) |
| N/C(=N\OC(=O)Nc1ccccc1)c1ccno1 | -14% (inactive) |
| O=C(COC(=O)CSc1nnc(-c2ccc(Cl)cc2)o1)Nc1cc(Cl)cc(Cl)c1 | -3.64% (inactive) |

| SMILES | inhibition |
| --- | --- |
| CC[C@]1(O)CC2CN(CCc3c([nH]c4ccccc34)[C@@](C(=O)OC)(c3cc4c(cc3OC)N(C=O)[C@H]3[C@@](O)(C(=O)OC)[C@H](OC(C)=O)[C@]5(CC)C=CCN6CC[C@]43[C@@H]65)C2)C1 (stereo partly specified) | 45.8% (inactive) |
| C=C(C)C(=O)O[C@H]1C/C(C)=C\C(=O)/C=C(\C)[C@H](O)[C@@H]2OC(=O)C(=C)[C@@H]21 | 85.9% (active) |
| Cc1ccc(NC(=O)/C(=C/c2ccc([N+](=O)[O-])cc2)NC(=O)c2ccccc2)cc1 | 8.59% (inactive) |
| O=C(Nc1ccc2ccccc2c1[N+](=O)[O-])c1ccccc1 | -36.6% (inactive) |
| CCc1nn(-c2cc(Oc3cccc4ccccc34)nc(-c3ccccc3)n2)c(N)c1C#N | 86.1% (active) |
| CC(=O)NC(CC(=O)Nc1nccs1)c1ccccc1 (stereo unspecified) | -5.93% (inactive) |
| O=C(NN=Cc1ccccc1O)NN=Cc1ccccc1O | 22.9% (inactive) |
| COc1ccccc1OCCNc1cc(N2CCOCC2)ccc1[N+](=O)[O-] | -28% (inactive) |
| CCC1([N+](=O)[O-])COC(c2ccc(C(C)C)cc2)OC1 (stereo unspecified) | -55.6% (inactive) |
| COc1cc(C(=O)N2CCN(C3CCC(C)CC3)CC2)cc(OC)c1OC (stereo unspecified) | -0.962% (inactive) |
| CCOC(=O)CCCNC(=O)CN1C(=O)NC(CCc2ccccc2)C1=O (stereo unspecified) | 4.69% (inactive) |
| COC(=O)Cc1nc2c(N)nc(N)nc2[nH]c1=O | 3.9% (inactive) |
| CCCCCN(C(=O)NC(=O)Nc1ccccc1C)S(C)(=O)=O | 4.88% (inactive) |
| CCN(CC)c1ccc(/C=N/NC(=O)c2cnccn2)c(O)c1 | 25.3% (inactive) |
| COc1ccc(OC)c(-c2c(=O)n(OCc3ccccc3Br)c3ccccc3[n+]2[O-])c1 | 15.9% (inactive) |
| COc1ccc(S(=O)(=O)N2CCOCC2)cc1NC(=O)c1ccc(OCC(C)C)c(OC)c1 | -3.59% (inactive) |
| CC(Oc1ccc(Br)cc1)C(=O)NC1CCCCCC1 (stereo unspecified) | -16.6% (inactive) |
| Cc1ccc2c(O)c(Cc3ccccc3)c(=O)[nH]c2n1 | 2.8% (inactive) |
| O=C(OC12CC3CC(CC(C3)C1)C2)c1ccc(NCc2cc(O)ccc2O)cc1 | 66.6% (active) |
| CCCCN1CC(CO)Oc2cccc(F)c2S1(=O)=O (stereo unspecified) | 0.622% (inactive) |
| CCCCCCCCn1c2c(c(=N)c3c1CCC3)CCCC2 | 77.2% (active) |
| O=C(NCCc1ccccc1)c1cccc(NC(=O)c2ccccc2)c1 | -26.7% (inactive) |
| Cc1cc(NC(=O)C(C)SCC(=O)Nc2cccc(S(=O)(=O)N3CCCCCC3)c2)no1 (stereo unspecified) | 18.1% (inactive) |

| SMILES | inhibition |
| --- | --- |
| Cc1cccc(-n2ncc(Cl)c(Cl)c2=O)c1 | 72.1% (active) |
| C/C(=N\NC(=O)c1ccccc1F)c1ccccn1 | 62.2% (active) |
| CCOc1cccc2c1OC1(CCCCC1)N1N=C(c3cccnc3)CC21 (stereo unspecified) | -62.4% (inactive) |
| Cc1csc(NC(=O)CSc2nnc(-c3cccnc3)o2)n1 | -14.8% (inactive) |
| NC(=O)NC(CC(=O)NNC(=O)c1ccccn1)c1ccc(Cl)cc1 (stereo unspecified) | -12.2% (inactive) |
| Cc1ccc(S(=O)(=O)NCc2ccc(C(=O)NC3CCC(C)CC3)cc2)cc1 (stereo unspecified) | -5.23% (inactive) |
| CC(=O)c1ccc(S(=O)(=O)N2CCC3(CC2)OCCO3)cc1 | 8.67% (inactive) |
| CCN(CC)S(=O)(=O)c1cc(C(=O)Nc2cc(S(=O)(=O)N3CCOCC3)ccc2N2CCCC2)ccc1F | 6.91% (inactive) |
| COc1ccc(C(=O)Nc2ccnn2C2CCN(Cc3ccncc3)CC2)cc1 | -5.32% (inactive) |
| COc1ccc(S(=O)(=O)N2CCC(C(=O)N3CCc4ccccc4C3)CC2)cc1OC | 1.79% (inactive) |
| CCOC(=O)c1c(C)[nH]c2c1-c1ccccc1C(=O)C2=O | 106% (active) |
| COc1ccc2nc(N3C(=O)C(O)=C(C(=O)c4ccco4)C3c3ccco3)sc2c1 (stereo unspecified) | 10.6% (inactive) |
| O=S1(=O)CCC(NC(=S)SCc2ccccc2Br)C1 (stereo unspecified) | 75.3% (active) |
| Cc1cc(-c2n[nH]c(=S)n2/N=C/C(Br)=C/c2ccccc2)n[nH]1 | 71.3% (active) |
| CC(=O)Nc1ccc(Nc2c3ccccc3nc3ccccc23)cc1 | 62.4% (active) |
| CCOc1ccc(C(=O)CCC(=O)Nc2ccncc2)cc1 | 8.37% (inactive) |
| CCCOc1ccc(/C=N/NC(=O)C2CC2)c(OCCC)c1 | -7.21% (inactive) |
| O=[N+]([O-])c1ccccc1/C=C/CN1CCC(O)CC1 | -6.15% (inactive) |
| Clc1cccc(-c2nc(NCC3CCCO3)c3ccccc3n2)c1 (stereo unspecified) | -7.27% (inactive) |
| Cc1ccc(OCC(=O)Nc2ccc(NC(=O)c3cccs3)cc2)c(C)c1 | 27.8% (inactive) |
| Cc1cc(C(=O)N/N=C/c2cc([N+](=O)[O-])cc(C)c2O)n[nH]1 | 11.2% (inactive) |
| COc1cc(CC(=O)Nc2nc(-c3ccc(F)c(F)c3)cs2)cc(OC)c1OC | 0.159% (inactive) |
